# Screening results as filed in PubChem BioAssay.
# SUMO Mot1 rescue: blocks SUMOylation pathway, rescuing yeast Mot1-301 growth; S. cerevisiae Mot1-301 growth rescue, ATP luminescence, 38.5C; percent above DMSO median, 100 means doubled; growth rescue, % at 18.8 µM; 320,000 tested, 1% active; AID 2716;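 active means every valid replicate shows activation above 250% relative to neutral control wells; inactive means the rest, any valid replicate at or below 250%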
# aDG glyco act: increases alpha dystroglycan glycosylation; Pro5-aDG cells, alpha-DG glycosylation AlphaScreen (IIH6); 0% Pro5, 100% B10-LARGE cell signal; activation, % at 10 µM; 360,000 tested, 0.22% active;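 active means activation of at least 8% versus controls, or a plate z-score of at least 8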;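 further: Pro5 are CHO cells carrying HIG-tagged alpha-DG that lacks glycosylation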
# CR mimetic SO: caloric restriction mimetics inhibiting age-related superoxide in yeast | 330,000 tested, 0.18% active | S. cerevisiae aged cells, superoxide DHE fluorescence; hits give low values | superoxide response (% of plate mean), % at 10 µM;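 active means superoxide response under a set limit, about three screen SD below normal, cut at about 65% in these data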;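 further: yeast aged for seven days with compound at 30 °C before DHE staining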
# H9c2 protect: myocardial damage modulation in H9c2 cells; H9c2 cardiomyocytes, H2O2 injury protection, ATPLite, 2 h; protection from H2O2 cell death, % at 20 µM; 360,000 tested, 0.63% active; AID 588492;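 active means compounds giving at least 50% protection of heart cells from peroxide-induced death in the single-dose screen, raw or plate-pattern-corrected value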
# MPTP inh: blocks calcium-induced mitochondrial swelling | 360,000 tested, 1.4% active | isolated mouse mitochondria, Ca2+ swelling absorbance, 30 min | inhibition, % at 10 µM;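 active means inhibition of 50% or more, scaled per plate between neutral and stimulator controls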
# FAS TE block: blocks the thioesterase domain of human fatty acid synthase; P49327; recombinant FAS-TE, OMFH fluorogenic substrate, fluorescence endpoint; inhibition, % at 15 µM; 360,000 tested, 0.67% active;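 active means compounds whose normalised, plate-corrected inhibition of enzyme fluorescence in the single-dose primary screen is 50% or more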
# MPTP counter: mitochondrial membrane potential, counter-screen; shares compounds with MPTP inh; isolated mitochondria, Rhodamine 123 fluorescence; inhibition, % at 10 µM; 5,000 tested, 78% active; AID 624504; in the data active means inhibition above about 22%
# MPTP abs DR: MPTP inhibition, dose response swelling confirmation. shares compounds with MPTP inh. isolated mitochondria swelling, absorbance. IC50, µM. 780 tested, 58% active. AID 651561; in the data active means IC50 below about 20 µM
# MPTP cs DR: active in counter-screen for permeability transition pore inhibitors. isolated mitochondria counterscreen, fluorescence read-out. IC50, µM. AID 651564. shares compounds with MPTP inh. 780 tested, 49% active; in the data active means IC50 below about 80 µM
# A number is an active result; - = inactive; . = no result shown. Shown are actives, neighbours in structure and some others; about 3.8% of the full set was active somewhere.
SMILES,SUMO Mot1 rescue,aDG glyco act,CR mimetic SO,H9c2 protect,MPTP inh,FAS TE block,MPTP counter,others
O=C(N/C(=C/c1ccc(Cl)cc1)c1nc2ccccc2[nH]1)c1ccco1,-,-,-,-,-,-,.,
Cc1ccc(S(=O)(=O)Nc2ccc3nc(C)sc3c2)cc1,-,-,-,-,68,-,105,
O=[N+]([O-])c1ccc(N=Nc2ccc(O)cc2O)cc1,-,-,-,-,84,-,80,
O=C(Nc1cccc(Cl)c1)Nc1nc(-c2ccccc2)cs1,-,-,-,-,94.2,-,83.1,
Oc1ccccc1N=Nc1nc(-c2ccccc2)c(-c2ccccc2)[nH]1,-,-,-,-,76,-,54,
Cc1cccnc1CN1CCN(C(=O)c2cc(COc3ccc4ncccc4c3)on2)CC1,-,-,-,-,103.7,-,102.4,
O=S(=O)(c1ccc(Cl)c(NC(=S)Nc2ccccc2N2CCOCC2)c1)N1CCOCC1,-,-,-,-,-,-,.,
CC(C)C(NC(N)=O)C(=O)NC1CCCCC1 (stereo not given),-,.,-,.,.,.,.,
O=C(CCN1C(=O)/C(=C/c2ccccc2)SC1=S)NNC(=O)c1cccnc1,-,-,-,-,88,-,74,
O=C(NCc1ccc2c(c1)OCO2)Nc1ccc([N+](=O)[O-])cc1,-,-,-,-,81.4,-,83.2,
CC(=O)c1ccc(OCc2cc(C(=O)N3CCC(Oc4ccccc4C)CC3)no2)cc1,-,-,-,-,-,-,.,
Cc1ccc(C)c(C(=O)CCC(=O)N2CCN(c3ncccn3)CC2)c1,-,-,-,-,-,-,.,
Cc1nc(C)c(C(=O)NCc2ccc(Cl)cc2)o1,-,-,-,-,-,-,.,
COc1ccc(S(=O)(=O)Nc2ccc(-c3ccc(N4CCCC4)nn3)cc2)cc1C,-,-,-,-,-,-,.,
CC(NC(=S)Nc1ccc(OC(F)F)c(Cl)c1)C(C)(C)C (stereo not given),-,-,-,-,92.9,-,95.3,
COC(=O)[C@H](CC(C)C)NC(=O)CC[C@H]1O[C@@H](n2cc(C)c(=O)[nH]c2=O)C[C@@H]1O,.,-,.,-,-,-,.,
Cc1cc(C)c(O)c(-c2cc(C(=O)Nc3ccc(S(=O)(=O)N4CCOCC4)cc3)[nH]n2)c1,-,-,-,-,92.8,-,64.3,
O=C(NCO)c1cccnc1,.,-,.,-,-,-,.,
O=C(Nc1cccc(Cl)c1)Nc1ccc(Br)cc1F,-,-,-,-,75.4,-,82.1,
CCOP(=O)(OCC)C(NC(=O)Nc1ccc(Cl)c(Cl)c1)c1ccccc1 (stereo not given),-,-,-,-,60,-,56,
N#Cc1cccc(NC(=O)CSc2nnc(C3CC3)n2C2CC2)c1,-,-,-,-,-,-,.,
C=CCOc1ccc(CN(C)c2ccc(S(=O)(=O)N3CCN(C)CC3)cc2[N+](=O)[O-])cc1,-,-,-,-,-,-,.,
Cc1sc2ncnc(N3CCN(S(=O)(=O)c4ccc(Br)cc4)CC3)c2c1C,-,-,-,-,92.8,-,109.6,
Cc1cc(Br)ccc1SCC(=O)N1CCN(S(=O)(=O)c2ccccc2)CC1,-,-,-,-,-,-,.,
CC(C)CC1NC(=O)c2ccccc2-n2c1nc1ccc(Cl)cc1c2=O (stereo not given),-,.,-,.,.,.,.,
SMILES,SUMO Mot1 rescue,aDG glyco act,CR mimetic SO,H9c2 protect,MPTP inh,FAS TE block,MPTP counter,others
Cn1c(=N)n(CC(=O)c2ccccc2)c2ccccc21,-,-,-,-,-,-,.,
CC1CCN(CCCCOc2ccc(C(C)(C)C)cc2)CC1,-,-,-,-,54,-,-,MPTP abs DR=6.8;MPTP cs DR=13
Cc1ccc2cccc(CC(=O)NN)c2c1,.,-,.,-,-,-,.,
COc1ccc(-c2cn(Cc3ccc(C(=O)NCc4ccc(C)cc4)cc3)c(C(C)N)n2)cc1 (stereo not given),-,-,-,-,74.8,-,-,MPTP abs DR=10.2;MPTP cs DR=-
CC(=O)C(Cc1ccccc1)NC(=O)COc1ccc2c(c1)OCO2 (stereo not given),-,-,-,-,-,-,.,
C=CCN(C)CC/C=C1\c2ccccc2CSc2ccccc21,-,-,-,-,74,-,-,MPTP abs DR=18;MPTP cs DR=74
